# Targets with the largest changes are over-represented here; the source holds about 21,000 in all.
# Compound: CC1Cc2ccccc2N1C(=O)C1CCCN(C1)C(=O)CCl (mixture of isomers) [TRIM25 ligand 11 (diastereomer mixture)]
# Assay: probe-labelled cysteine peptide fold change vs DMSO (competition) (log2 fold change); higher = less target engagement (more negative = stronger competition)
# Conditions: THP-1, incubation time: 4 h
# 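Further: competitive chemoproteomic profiling in live THP-1 cells with an iodoacetamide desthiobiotin (IA-DTB) probe, comparing probe-labelled peptide intensities in compound-treated cells against DMSO-treated controls.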
# Chain of UniProt Q06323 (Q06323 whole entry, looked up): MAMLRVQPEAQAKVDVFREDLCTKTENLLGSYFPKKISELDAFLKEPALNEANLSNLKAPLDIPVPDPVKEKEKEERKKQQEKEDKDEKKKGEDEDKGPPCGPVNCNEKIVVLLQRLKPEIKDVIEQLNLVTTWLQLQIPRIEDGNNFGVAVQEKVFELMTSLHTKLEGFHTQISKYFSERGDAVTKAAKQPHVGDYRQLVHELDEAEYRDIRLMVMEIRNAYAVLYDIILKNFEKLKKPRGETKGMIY
# Chain of UniProt P35249 (P35249 whole entry, looked up): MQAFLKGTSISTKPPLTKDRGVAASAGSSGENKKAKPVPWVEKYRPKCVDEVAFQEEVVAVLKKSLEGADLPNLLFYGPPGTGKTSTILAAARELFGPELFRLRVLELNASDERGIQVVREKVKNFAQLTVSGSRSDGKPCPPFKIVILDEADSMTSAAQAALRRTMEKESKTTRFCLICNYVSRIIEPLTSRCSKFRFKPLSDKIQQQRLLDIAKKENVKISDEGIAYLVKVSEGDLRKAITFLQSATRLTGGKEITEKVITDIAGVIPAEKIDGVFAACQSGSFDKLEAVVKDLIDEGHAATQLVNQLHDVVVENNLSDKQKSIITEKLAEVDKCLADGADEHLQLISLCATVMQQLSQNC
# Chain of UniProt O60216 (O60216 whole entry, looked up): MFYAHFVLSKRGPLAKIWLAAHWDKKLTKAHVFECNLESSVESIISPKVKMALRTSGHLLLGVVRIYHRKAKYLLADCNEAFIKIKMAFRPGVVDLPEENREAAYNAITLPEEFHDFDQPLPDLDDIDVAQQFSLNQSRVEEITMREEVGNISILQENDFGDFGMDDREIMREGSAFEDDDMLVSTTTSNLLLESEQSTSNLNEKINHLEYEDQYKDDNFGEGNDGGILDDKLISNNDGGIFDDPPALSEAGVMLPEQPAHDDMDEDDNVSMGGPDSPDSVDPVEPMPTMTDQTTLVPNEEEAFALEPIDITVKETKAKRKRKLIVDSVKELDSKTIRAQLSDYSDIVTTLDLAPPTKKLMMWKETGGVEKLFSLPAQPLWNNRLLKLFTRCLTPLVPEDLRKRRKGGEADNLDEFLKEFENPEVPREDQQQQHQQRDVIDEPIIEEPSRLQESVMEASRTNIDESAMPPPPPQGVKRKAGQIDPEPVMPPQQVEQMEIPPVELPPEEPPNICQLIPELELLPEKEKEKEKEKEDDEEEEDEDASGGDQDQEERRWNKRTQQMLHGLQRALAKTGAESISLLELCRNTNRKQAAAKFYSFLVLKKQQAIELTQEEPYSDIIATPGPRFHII
# Chain of UniProt Q9P258 (Q9P258 whole entry, looked up): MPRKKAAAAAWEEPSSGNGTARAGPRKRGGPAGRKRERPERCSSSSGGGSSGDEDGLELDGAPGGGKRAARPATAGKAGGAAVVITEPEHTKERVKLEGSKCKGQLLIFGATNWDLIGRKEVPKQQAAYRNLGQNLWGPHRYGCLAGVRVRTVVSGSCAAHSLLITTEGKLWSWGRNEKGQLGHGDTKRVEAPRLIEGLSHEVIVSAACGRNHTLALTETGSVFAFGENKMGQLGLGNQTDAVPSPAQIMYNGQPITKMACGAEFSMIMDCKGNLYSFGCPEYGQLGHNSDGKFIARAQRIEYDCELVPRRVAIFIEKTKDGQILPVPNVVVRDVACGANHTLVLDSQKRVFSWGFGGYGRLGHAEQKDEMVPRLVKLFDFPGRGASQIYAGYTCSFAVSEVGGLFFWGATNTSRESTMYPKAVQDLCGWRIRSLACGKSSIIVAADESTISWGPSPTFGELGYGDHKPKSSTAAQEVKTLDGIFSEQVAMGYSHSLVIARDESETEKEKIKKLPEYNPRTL
# Chain of UniProt Q6NW40 (Q6NW40 whole entry): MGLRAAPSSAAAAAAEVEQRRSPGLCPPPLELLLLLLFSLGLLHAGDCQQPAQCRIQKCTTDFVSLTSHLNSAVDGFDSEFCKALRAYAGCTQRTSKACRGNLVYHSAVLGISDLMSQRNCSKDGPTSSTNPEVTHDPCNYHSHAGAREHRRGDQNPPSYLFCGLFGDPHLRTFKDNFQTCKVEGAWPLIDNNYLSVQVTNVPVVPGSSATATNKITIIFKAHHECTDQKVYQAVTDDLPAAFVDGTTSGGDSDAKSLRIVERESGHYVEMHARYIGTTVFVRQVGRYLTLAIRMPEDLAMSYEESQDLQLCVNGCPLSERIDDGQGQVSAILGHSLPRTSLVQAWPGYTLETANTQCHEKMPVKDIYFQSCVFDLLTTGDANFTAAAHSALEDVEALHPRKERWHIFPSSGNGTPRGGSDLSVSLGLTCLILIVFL
# Chain of UniProt Q9H6Z4 (Q9H6Z4 whole entry, looked up): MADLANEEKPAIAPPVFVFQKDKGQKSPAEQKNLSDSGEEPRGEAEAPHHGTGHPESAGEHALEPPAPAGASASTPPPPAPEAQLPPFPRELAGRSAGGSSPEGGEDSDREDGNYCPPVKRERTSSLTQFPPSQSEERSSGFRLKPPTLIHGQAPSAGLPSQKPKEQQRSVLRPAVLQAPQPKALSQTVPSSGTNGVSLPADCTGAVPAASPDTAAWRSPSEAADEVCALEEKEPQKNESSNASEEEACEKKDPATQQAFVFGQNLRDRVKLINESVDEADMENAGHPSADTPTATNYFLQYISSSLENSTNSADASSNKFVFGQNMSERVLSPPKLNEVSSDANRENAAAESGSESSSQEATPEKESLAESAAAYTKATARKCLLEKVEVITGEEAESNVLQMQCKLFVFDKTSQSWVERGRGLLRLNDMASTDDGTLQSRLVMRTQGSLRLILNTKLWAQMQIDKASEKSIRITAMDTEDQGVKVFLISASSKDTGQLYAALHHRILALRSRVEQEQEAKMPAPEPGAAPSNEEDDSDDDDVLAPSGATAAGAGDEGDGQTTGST
# Chain of UniProt P84095 (P84095 whole entry, looked up): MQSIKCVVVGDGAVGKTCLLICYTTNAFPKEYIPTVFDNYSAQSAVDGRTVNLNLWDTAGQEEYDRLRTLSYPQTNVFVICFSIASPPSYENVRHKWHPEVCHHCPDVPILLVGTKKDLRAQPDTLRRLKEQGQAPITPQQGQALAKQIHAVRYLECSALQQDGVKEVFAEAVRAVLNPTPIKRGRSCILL
# Chain of UniProt Q9UJ41 (Q9UJ41 whole entry, looked up): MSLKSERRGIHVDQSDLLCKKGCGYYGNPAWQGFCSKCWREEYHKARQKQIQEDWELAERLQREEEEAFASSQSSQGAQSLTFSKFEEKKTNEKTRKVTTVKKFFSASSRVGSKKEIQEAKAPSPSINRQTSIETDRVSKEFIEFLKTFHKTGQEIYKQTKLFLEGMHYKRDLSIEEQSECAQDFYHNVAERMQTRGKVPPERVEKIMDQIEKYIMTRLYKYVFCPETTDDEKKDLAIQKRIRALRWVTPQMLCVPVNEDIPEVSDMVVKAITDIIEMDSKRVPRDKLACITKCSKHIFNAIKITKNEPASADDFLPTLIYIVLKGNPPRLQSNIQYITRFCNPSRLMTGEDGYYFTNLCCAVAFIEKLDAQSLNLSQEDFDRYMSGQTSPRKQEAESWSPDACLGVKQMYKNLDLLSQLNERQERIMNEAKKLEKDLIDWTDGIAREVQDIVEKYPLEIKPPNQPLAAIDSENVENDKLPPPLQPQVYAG
Target,probe-labelled cysteine peptide fold change (10 µM),probe-labelled cysteine peptide fold change (50 µM)
RBM4B_Q9BQ04_31_VLECDIIK<|>RBM4_Q9BWF3_31_VLECDIIK (UniProt Q9BWF3+Q9BQ04),-0.00323,-0.0431
RHOG_P84095_105_WHPEVCHHCPDVPILLVGTKK (UniProt P84095),-0.292,-0.278
RGMB_Q6NW40_226_ITIIFKAHHECTDQK (UniProt Q6NW40),-0.5,-0.619
RAD21_O60216_35_AHVFECNLESSVESIISPK (UniProt O60216),0.0257,0.111
RANBP3_Q9H6Z4_249_NESSNASEEEACEK (UniProt Q9H6Z4),0.387,-0.572
RFC4_P35249_180_FCLICNYVSR (UniProt P35249),-0.16,-0.0464
RABGEF1_Q9UJ41_359_RDLSIEEQSECAQDFYHNVAER (UniProt Q9UJ41),0.648,-0.0585
PSME1_Q06323_101_KKGEDEDKGPPCGPVNCNEK (UniProt Q06323),-0.56,-0.596
RCC2_Q9P258_280_GNLYSFGCPEYGQLGHNSDGK (UniProt Q9P258),0.288,-0.207

# — the supplement of paper PMC12067093, “Discovery and optimisation of a covalent ligand for TRIM25 and its application to targeted protein ubiquitination” (Chemical Science, 2025)
